# Pf gametocyte = inhibitors of late stage P. falciparum gametocyte viability | P. falciparum stage V gametocytes, ATP luminescence, 24 h | 150,000 tested, 0.065% active | inhibition, % at 10.9 µM;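 active = inhibition above the mean plus 3 SD of compounds within the control limits, set per campaign, cut at about 38% in these data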;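 also: 0% = DMSO wells and 100% = medium only without gametocytes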
# Hsp70 activator = transcriptional activators of Hsp70. 200,000 tested, 0.04% active. HeLa Hsp70 promoter luciferase reporter, luminescence; scaled: vehicle 0, proteasome-inhibitor control 100%. activation, % at 10 µM;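 active = activation above the mean across all tested compounds plus 3 SD, cutoff set per campaign, cut at about 5.5% in these data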;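 also: 100% = MG132 at 30 µM as the positive control and 0% = DMSO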
# S1P3 antag = blocks the human S1P3 receptor; Q99500; CHO S1P3 NFAT-BLA reporter, FRET fluorescence, antagonist mode; inhibition, % at 4.98 µM; 170,000 tested, 0.27% active;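 active = inhibition above the plate cutoff, the mean inhibition of test wells on that plate plus 3 SD, cut at about 28% in these data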;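 also: cells challenged with S1P at its EC80 of 0.8 µM; blue over green emission ratio from cleaved BLA substrate after 4 h stimulation; 0% = S1P-stimulated wells and 100% = unstimulated DMSO-only wells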
# S1P4 antagonist = human S1P4 receptor antagonism; O95977; S1P4-expressing cells, antagonist mode, reporter read-out; inhibition, % at 4.98 µM; 220,000 tested, 0.26% active; AID 1510; in the data active = inhibition above about 29%;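 also: 0% = wells stimulated with agonist and 100% = vehicle wells without agonist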
# S1P4 ag = human S1P4 receptor agonism; AID 1509; O95977; activation, % at 4.98 µM; 220,000 tested, 0.35% active; S1P4-expressing cell line, agonist reporter assay; in the data active = activation above about 11%;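 also: 0% = DMSO vehicle and 100% = reference agonist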
# S1P4 agonist cf = confirmation of human S1P4 receptor agonists; shares compounds with S1P4 ag; S1P4 agonist cell-based reporter assay; activation, % at 4.98 µM; 740 tested, 7% active; AID 1523; in the data active = activation above about 12%;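 also: 0% = vehicle and 100% = full reference agonist response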
# S1P1 agonist = counter-screen for S1P4 agonists: agonists of human S1P1; activation, % at 4.98 µM; shares compounds with S1P4 ag; S1P1 agonist cell-based assay, activation; 740 tested, 4% active; in the data active = activation above about 21%;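 also: 0% = vehicle wells and 100% = reference agonist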
# Target sequence (P21453 whole entry, looked up): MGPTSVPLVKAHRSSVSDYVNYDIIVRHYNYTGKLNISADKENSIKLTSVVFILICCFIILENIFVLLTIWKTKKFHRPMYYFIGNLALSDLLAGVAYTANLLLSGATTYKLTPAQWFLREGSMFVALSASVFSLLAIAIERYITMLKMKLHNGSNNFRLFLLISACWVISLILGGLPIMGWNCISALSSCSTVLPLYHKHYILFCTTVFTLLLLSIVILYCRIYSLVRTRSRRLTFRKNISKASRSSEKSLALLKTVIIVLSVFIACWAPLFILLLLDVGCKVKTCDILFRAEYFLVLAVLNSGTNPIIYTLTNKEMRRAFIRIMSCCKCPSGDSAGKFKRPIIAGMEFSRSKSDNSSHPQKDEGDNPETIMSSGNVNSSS
# Numbers without * were called inactive; . = not tested or not shown. Only some compounds are listed: those with a hit (about 0.83% of all), similar ones and a draw of the others.
SMILES,Pf gametocyte,Hsp70 activator,S1P3 antag,S1P4 antagonist,S1P4 ag,S1P4 agonist cf,S1P1 agonist
CCCCNC(=O)Cc1ccc(Br)cc1,.,0,-12,-15,13*,-2,-3
Cc1ccc(NC(=O)C(C)N2C(=O)c3ccccc3C2=O)cc1S(=O)(=O)N1CCOCC1 (configuration not stated),.,0,-2,-26,2,.,.
CCC(=O)c1ccc(OCCn2cnc3ccccc32)cc1,-3,0,-6,6,1,.,.
O=C1c2cccc3cc([N+](=O)[O-])cc(c23)C(=O)N1CCN1CCCC1,.,.,-14,-64,24*,23*,92*
Cc1nc(SCC(=O)NC2CCCC2)[nH]c(=O)c1Cc1ccccc1,-25,0,.,-4,51*,-2,-6
O=C(Cn1c(Cc2ccccc2)nc2ccccc21)NCc1ccc2c(c1)OCO2,18,0,-6,-14,22*,-2,-4
NC(=S)c1cc2ccc(O)cc2oc1=O,.,0,.,-40,67*,17*,20
O=C1CCCN1CCCNS(=O)(=O)c1ccc(F)cc1F,3,.,-6,-12,2,.,.
CCCNS(=O)(=O)c1cc(Cl)ccc1OC,-3,0,-11,1,17*,-1,-2
CCCn1c(SCC(=O)Nc2ccc3c(c2)CCC3)n[nH]c1=O,1,0,-3,2,16*,-1,-8
COc1ccccc1C1(O)CCN(CC(=O)Nc2nc(-c3ccccc3)cs2)CC1,-8,0,-5,-15,21*,-1,4
COc1ccccc1CCN=C(N)NS(=O)(=O)c1ccccc1,.,0,0,-5,0,.,.
O=C(Nc1ccc2ccccc2c1)N1CCN(c2ncccc2C(F)(F)F)CC1,14,0,6,-14,16*,-1,2
Cc1nn(Cc2ccc(F)cc2)c(C)c1NC(=O)c1cc(-c2ccc3c(c2)OCO3)on1,.,0,6,-4,0,.,.
Cc1cc(C(=O)CSc2nc3ccccc3c(=O)[nH]2)c(C)n1CC1CCCO1 (configuration not stated),-8,0,12,-8,53*,0,8
NS(=O)(=O)c1ccc(N/N=C/c2cn(-c3ccccc3)nc2-c2cccs2)c([N+](=O)[O-])c1,9,0,-32,1,38*,-3,-6
CCN1/C(=C/c2cc[n+](CCCS(=O)(=O)[O-])c3ccccc23)Sc2ccccc21,.,0,-54,-10,0,.,.
COc1ccc(Cl)cc1C(=O)Nn1cnc2ccccc2c1=O,-20,0,-14,-14,137*,-2,0
COc1ccccc1OCC(=O)NCc1nc(-c2ccccc2)no1,-22,0,0,-9,76*,-1,1
CCCCC(C(=O)OCC)C(N)Cc1ccc(F)cc1 (configuration not stated),-2,0,1,0,0,.,.
Cc1cc(C)nc(N/N=C/c2ccc(N3CCOCC3)cc2)n1,15,0,5,15,175*,21*,1
CCCN(Cc1nnc(-c2ccccc2Cl)o1)C(=O)c1cc([N+](=O)[O-])cc([N+](=O)[O-])c1,-19,0,3,-10,19*,-2,-6
COC(=O)c1cc2sc(Cl)cc2n1CC(=O)Nc1ccc(OC)c(OC)c1OC,.,0,39,-6,0,.,.
COc1ccccc1/C=C/C=N/NC(=O)CCn1cnc2ccccc21,-11,.,4,-4,1,.,.
Nc1nnc(SCC(=O)OCC(=O)Nc2ccc(Br)cc2F)s1,-6,0,-4,-28,3,.,.
SMILES,Pf gametocyte,Hsp70 activator,S1P3 antag,S1P4 antagonist,S1P4 ag,S1P4 agonist cf,S1P1 agonist
O=C(NCc1ccc2c(c1)CCO2)Nc1ccccc1,-4,.,5,3,1,.,.
Cn1cc(C2CC(c3ccccc3)=NN2C(=O)c2ccccc2)c2ccccc21 (configuration not stated),.,0,-3,-15,13*,-3,0
CC(C)CC(=O)NS(=O)(=O)c1ccc(NS(C)(=O)=O)cc1,17,0,-10,2,17*,-2,1
Cc1ccc2nc(-c3ccc(NS(=O)(=O)c4ccccc4)cc3)sc2c1,-19,0,-13,2,-1,.,.
COc1ccc(N(CC(=O)Nc2ccccc2OC)S(=O)(=O)c2ccc(NC(C)=O)cc2)cc1,8,.,.,.,.,.,.
CC(CCc1ccccc1)NC(=O)c1cccnc1 (configuration not stated),.,0,1,-13,0,.,.
Cn1ccnc1SCC(=O)Nc1ccc(F)c([N+](=O)[O-])c1,2,0,-4,-15,-1,.,.
CCCCC(=O)NC(Nc1ccc(C)cn1)(C(=O)OCC)C(F)(F)F (configuration not stated),.,0,.,-6,18*,-1,-4
COCCN(CCOC)c1ncnc2c1cnn2-c1ccc(Cl)cc1,14,0,.,5,-1,.,.
CSc1cccc(NC(=S)N(CCC(C)C)C(C)c2ccncc2)c1 (configuration not stated),3,.,-6,-8,0,.,.
O=C(CCCC(=O)NCC1CCCO1)NCC1CCCO1 (configuration not stated),.,1,-9,2,39*,-2,0
Cn1cnc([N+](=O)[O-])c1SCCO,-15,.,-12,4,0,.,.
CCCCCCSc1ccc([C@@H]2[C@@H]3C(=O)N(C)C(=O)[C@@H]3[C@]3(C(=O)OC)CCCCN23)cc1,-8,.,.,.,.,.,.
COc1ccc(C(CC(=O)O)NC(=O)COc2ccccc2)cc1OC (configuration not stated),-3,0,-17,4,2,.,.
CC(C)CNC(=O)c1ccccc1NC(=O)CN(c1ccccc1)S(=O)(=O)N(C)C,10,0,-9,-15,2,.,.
COCCCn1c(=N)c(C(=O)NCC2CCCO2)cc2c(=O)n3cccc(C)c3nc21 (configuration not stated),9,0,-9,-7,3,.,.
Cc1cc(C)c2cc(CN(Cc3ccco3)C(=S)NCC3CCCO3)c(=O)[nH]c2c1 (configuration not stated),-11,0,9,-10,0,.,.
O=S(=O)(NC1CCCCC1NS(=O)(=O)c1ccc(F)cc1)c1ccc(F)cc1 (configuration not stated),.,0,12,-12,15*,-2,-1
CCC(C(=O)NCc1ccco1)N(C(=O)CNS(=O)(=O)c1ccccc1)c1ccccc1C (configuration not stated),.,0,-18,-5,0,.,.
O=C(Nc1ccccc1)C1COc2ccccc2O1 (configuration not stated),8,.,.,.,.,.,.
COc1cc(C(=O)NCc2nnc(SCC(=O)Nc3nccs3)o2)cc(OC)c1OC,5,0,-21,-20,13*,-3,-1
O=C(COC(=O)c1c2c(nc3ccccc13)CCN(Cc1ccccc1)C2)Nc1c(F)cccc1F,5,0,8,-1,58*,-3,-5
Cc1ccc2c(c1)/C(=N/OS(=O)(=O)c1ccccc1)CCS2,5,0,.,-14,0,.,.
NC(=O)C1CCN(Cc2nc3cc(C(F)(F)F)ccc3c(=O)[nH]2)CC1,6,.,4,-9,1,.,.
CCC(=O)Nc1ccc(F)c(Cl)c1,.,0,-27,2,-4,.,.
CC(=O)OC[C@H]1O[C@@H](Oc2cc(O)cc3oc(-c4ccc(O)cc4)cc(=O)c23)[C@H](O[C@@H]2O[C@@H](C)[C@H](O)[C@@H](O)[C@H]2O)[C@@H](O)[C@@H]1O,7,.,.,.,.,.,.

# Compound activity (PubChem BioAssay)
